# PubChem BioAssay AID588651 (The Scripps Research Institute Molecular Screening Center, 2011)
# The source made the active and inactive calls. Cut-off read from the data, not from the text of the source: active = inhibition above about 65%; inactive = the rest.
# Test system: Antitargets
# Experiment: Fam108b inhibitors and proteome off-target selectivity – biochemical, gel-based ABPP, recombinant soluble Fam108b, HTS hits, complex proteome, late-stage follow-up (AID 588651);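 note: Fam108b spiked into mouse brain membrane proteome; tested at 20 µM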
# Settings: FP-rhodamine labeling in proteome
row,Structure (SMILES),outcome
1,N=c1oc2cc(O)ccc2cc1C(=O)Nc1ccc(Br)cc1,inactive
2,O=C1C(Cl)=C(Nc2ccc3cn[nH]c3c2)C(=O)c2ccccc21,inactive
3,Oc1ccc(C2Nc3cccc4cccc(c34)N2)c(O)c1,inactive
4,Oc1ccc(C=NNc2ccnc3cc(Cl)ccc23)c(O)c1O,active
5,Cc1ccccc1NC1=C/C(=N\S(=O)(=O)c2cccs2)c2ccccc2C1=O,inactive
6,O=C(O)c1ccc(S(=O)(=O)/N=C2\C=C(Nc3ccccc3F)C(=O)c3ccccc32)cc1,inactive
7,COc1ccc(/C=C/C(=O)OCC(=O)Nc2cccc(Oc3ccccc3)c2)c(OC)c1,inactive
8,Nc1cc2nsnc2cc1Br,inactive
9,CCOC(=O)c1sc(NC(=O)Nc2ccc(Cl)cc2)cc1C,inactive
10,Cn1c2ccccc2c2cc(C=NNC(=O)c3cc(O)ccc3O)ccc21,inactive
11,COc1ccc(-c2csc3nc(-c4ccccc4OC)oc(=O)c23)cc1,inactive
12,Brc1csc(C=NNc2nc3ccccc3s2)c1,inactive
13,CN(C)S(=O)(=O)c1cccc(NC(=O)COC(=O)c2cc(-c3cccc(Br)c3)nc3ccccc23)c1,inactive
14,COc1cccc(-n2c(SCc3cc(=O)oc4cc(O)c(O)cc34)nc3ccccc3c2=O)c1,inactive
15,COc1cc2c(cc1NC(=S)Nc1cccc(C(F)(F)F)c1)oc1ccccc12,inactive
16,CC1=CC(=O)c2c(O)ccc(O)c2C1=O,inactive
17,Cc1[nH]c2c(C)cccc2c1CCNC(=O)c1ccc2c(c1[N+](=O)[O-])C(=O)c1ccccc1C2=O,inactive

row,Structure (SMILES),outcome
1,Cc1c(O)ccc(C=NNc2nc(-c3cccnc3)nc3ccccc23)c1O,active
2,O=[N+]([O-])c1ccc(NN=Cc2ccccc2O)cc1,inactive
3,Cc1ccc2nc(CSc3nc(C)ccc3C#N)[nH]c2c1,inactive
4,CCc1ccc(S(=O)(=O)/N=C2\C=C(Nc3cccc(C(=O)O)c3)C(=O)c3ccccc32)cc1,inactive
5,Cc1nc2scc(-c3ccc(Cl)cc3)c2c(=O)o1,inactive
6,Oc1cccc2cc3cccc(O)c3c(O)c12,active
7,COc1ccc2ccccc2c1C(O)c1nccn1C (centres undefined),inactive
8,COc1cc2c(cc1NC(=O)Nc1ccccc1)oc1ccccc12,inactive
9,CCCCCCCCCCCCCCCC[n+]1ccc(C=NO)cc1,inactive
10,COc1ccc(C=NNC(=O)c2ccc(O)cc2)cc1CN1CCCc2ccccc21,inactive
11,Nc1c(S(=O)(=O)c2cccc(Cl)c2)c2nc3ccccc3nc2n1N=Cc1ccc(O)c(O)c1,inactive
12,Cn1c(O)c(C=NNC(=O)c2cc3ccccc3cc2O)c2ccccc21,inactive
13,Cc1ccc(S(=O)(=O)Nc2ccccc2C(=O)Nc2nc(-c3ccc(F)cc3)cs2)cc1,inactive
14,Cc1cc(C(C#N)c2ccc(Cl)cc2)c(Cl)cc1NC(=O)c1cc(I)cc(I)c1O (centres undefined),inactive
15,O=C(NN=Cc1ccc(O)cc1)c1cccc(NN=Cc2ccc(O)cc2)c1,active
16,Cc1cccc(N=Cc2nc(-c3ccccc3Br)oc2O)n1,inactive
17,O=C1C(SCCO)=C(SCCO)C(=O)c2ccccc21,inactive
